Measurements: PubChem BioAssay (NCI)
The panel holds about 83,000 compounds, 20% with a hit somewhere; the sample as a whole holds those more often.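 The test compound was applied at a single concentration to cells in 96-well plates for 48 hours, and percent growth was recorded.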 Calls of active or inactive are those of the source. The calls were made as follows: active = growth percent below 10; inactive = the rest.

How the values were obtained:
Test in all cases: NCI-60 one-dose screen, 48 h (100 = growth as untreated, 0 = no growth, -100 = all killed)
Conditions in all cases: 10 µM
[1] = test system: NCI-H23 lung
[2] = test system: NCI-H226 lung
[3] = test system: HOP-62 NSCLC
[4] = test system: NCI-H460 lung
[5] = test system: HOP-92 NSCLC
[6] = test system: NCI-H522 lung
[7] = test system: A549/ATCC NSCLC
[8] = test system: 786-0 renal
[9] = test system: COLO 205 colon
[10] = test system: DU-145 prostate
[11] = test system: K-562 leukemia
[12] = test system: MDA-MB-231 breast
[13] = test system: RXF 393 renal
[14] = test system: SF-268 CNS
[15] = test system: SF-295 CNS
[16] = test system: SF-539 CNS
[17] = test system: UACC-257 melanoma
[18] = test system: M14 melanoma
[19] = test system: MALME-3M melanoma

Measured: growth

O=C1c2ccccc2C(=O)N1CCCCNc1ccccc1
inactive: [1] 104% | [2] 91.7% | [3] 122% | [4] 89.3% | [5] 106% | [6] 101% | [7] 78.2% | [8] 63.7% | [9] 114% | [10] 102% | [11] 149% | [12] 79.6% | [13] 104% | [14] 54.1% | [15] 98% | [16] 74.6% | [17] 106% | [18] 98.9%

COc1cc2ncnc(NC3CCC(O)CC3)c2cc1OC (stereo not drawn)
inactive: [1] 91.2% | [2] 92.7% | [3] 99.2% | [4] 102% | [5] 89.7% | [6] 81.6% | [7] 85.9% | [8] 85.5% | [9] 102% | [10] 102% | [11] 58.2% | [19] 103% | [12] 93.7% | [13] 102% | [14] 101% | [15] 94.9% | [16] 95.4% | [18] 98.8%

COc1cc(C(=O)/C=C/c2c[nH]c3ccccc23)cc(OC)c1OC
inactive: [1] 16.1% | [2] 55.6% | [3] 41.1% | [5] 39.2% | [7] 17.7% | [8] 12.2% | [11] 11.3% | [19] 52.5% | [12] 13% | [13] 43% | [14] 20.3% | [15] 16.9%
active: [4] 8.04% | [6] -27% | [9] -65.1% | [10] 5.54% | [16] -1.84% | [18] 8.91%

N#Cc1c(N)nc(-c2cc(F)cc(C(F)(F)F)c2)nc1-c1ccccc1F
inactive: [1] 51.9% | [2] 30.1% | [3] 21.9% | [4] 15.2% | [5] 34.7% | [6] 68.3% | [7] 41.7% | [9] 24.7% | [10] 61% | [11] 56.7% | [19] 33.2% | [12] 21.3% | [13] 37.4% | [14] 55.3% | [15] 35.2% | [16] 52.1% | [18] 63.1%
active: [8] 1.27%

N#Cc1c(-c2ccc(Cl)cc2)csc1NC(=O)Nc1ccc(Cl)c(C(F)(F)F)c1
inactive: [1] 15.8% | [3] 14.5% | [7] 18.3% | [8] 35.9% | [13] 33.7% | [14] 27.8% | [16] 31.5%
active: [2] 8.81% | [4] 2.11% | [5] -9.88% | [6] -12.8% | [9] -30.4% | [10] 5.84% | [11] 9.03% | [19] -26.7% | [12] 2.12% | [15] -27.2% | [18] 8.06%

O=C(O)c1ccc(-n2cc(CNc3ccc(Oc4ccccc4)cc3)c(-c3ccccc3)n2)cc1
inactive: [1] 81.1% | [2] 99.3% | [3] 122% | [4] 90.2% | [5] 89% | [6] 84.4% | [7] 76.5% | [8] 90.6% | [9] 101% | [10] 99.8% | [11] 78.3% | [19] 88.6% | [12] 92% | [13] 86.9% | [14] 90.2% | [15] 72.1% | [16] 90.6% | [18] 97.2%

COc1cc(C(=O)/C(C)=C/c2c[nH]c3ccccc23)cc(OC)c1OC
active: [4] 9.7% | [6] -19.4% | [9] -39.2% | [10] 2.39% | [16] -3.72% | [18] -1.18%
inactive: [1] 32.3% | [2] 61.7% | [3] 39.2% | [5] 47.1% | [7] 11.6% | [8] 11% | [11] 14.3% | [19] 68.1% | [12] 16.1% | [13] 46.2% | [14] 26.8% | [15] 12.4%

Cc1noc(C)c1CSc1ccccc1C(=O)N1CCN(c2cccc(C(F)(F)F)c2)CC1
inactive: [1] 67.9% | [2] 75.6% | [3] 91.5% | [4] 84.2% | [5] 68.1% | [6] 62% | [7] 73.7% | [8] 87.5% | [9] 74.2% | [10] 95.7% | [11] 52.8% | [19] 84.5% | [12] 65.7% | [13] 99.8% | [14] 95.3% | [15] 75.2% | [16] 87.4% | [18] 71.6%

CCn1c(SCCc2ccccc2)nnc1-c1nn(-c2ccc(Cl)cc2Cl)c(-c2ccc(Cl)cc2)c1C
inactive: [1] 62.2% | [2] 58% | [3] 101% | [4] 73.7% | [5] 85% | [6] 61.1% | [7] 65.1% | [8] 72.9% | [9] 77.7% | [10] 84.7% | [11] 48.1% | [19] 96% | [12] 81.1% | [13] 66% | [14] 77.4% | [15] 65.7% | [16] 85.9% | [18] 72.8%

C[C@@H](C[C@H](CCO)c1ccccc1)c1ccc2ccccc2c1
active: [1] -65.1% | [2] -65.7% | [3] -55% | [4] -48.5% | [5] -95.6% | [6] -53.9% | [7] -81.4% | [8] -90.6% | [9] -86.9% | [10] -40.9% | [11] -35.2% | [19] -87.6% | [12] -73.6% | [13] -87.4% | [14] -70.4% | [15] -89.2% | [16] -82.7% | [18] -84.2%

CC(C1=C(CN(C(=O)Cc2cn(-c3ccccc3)nc2-c2ccc(Cl)cc2)C(C)C)Cc2ccccc21)c1ccccn1 (stereo not drawn)
inactive: [1] 55.3% | [2] 69.9% | [3] 92.7% | [4] 53.1% | [5] 62.2% | [6] 44.2% | [7] 61% | [8] 68.2% | [9] 66.7% | [10] 81% | [11] 43.4% | [12] 60.2% | [13] 86.7% | [14] 74.5% | [15] 75.2% | [16] 87.2% | [17] 67.3% | [18] 64.7%

Cc1ccc(C(=O)/C=C/c2ccccc2)s1
inactive: [1] 109% | [2] 93.8% | [3] 120% | [4] 108% | [5] 144% | [6] 93.5% | [7] 101% | [8] 86.7% | [9] 134% | [10] 92% | [11] 108% | [12] 112% | [13] 94.3% | [14] 99% | [15] 92.6% | [16] 132% | [17] 121% | [18] 86.9%

CCn1c(SCc2ccc(C)cc2)nnc1-c1nn(-c2ccc(Cl)cc2Cl)c(-c2ccc(Cl)cc2)c1C
active: [1] 3.53% | [3] 9.33% | [4] 8.69% | [5] -17.2% | [6] -17.4% | [7] 9.87% | [9] -34.3% | [11] 8.88% | [19] 7.8% | [12] 5.05% | [13] 8.71% | [15] 9.65%
inactive: [2] 11.6% | [8] 12.2% | [10] 23.4% | [14] 22.8% | [16] 19.8% | [18] 12.3%

COc1ccc2c(c1)C(=O)/C(=C/c1cccc(OCC(=O)c3ccc([N+](=O)[O-])cc3)c1)CO2
active: [1] -15% | [6] -53.4% | [11] -81.2% | [17] -49.4% | [18] 8.08%
inactive: [2] 70.5% | [3] 77% | [4] 73.9% | [5] 60.9% | [7] 23.7% | [8] 82.8% | [9] 98.4% | [10] 63.4% | [19] 30.4% | [12] 60.9% | [14] 62.8% | [15] 43.3% | [16] 27.8%

CNC(=O)c1cn(C2CC2)c2cc(N3CCN(C(=O)c4cc(OC)c(OC)c(OC)c4)CC3)c(F)cc2c1=O
inactive: [1] 93.7% | [2] 93% | [3] 90.8% | [4] 106% | [5] 92.3% | [6] 90% | [7] 94.6% | [8] 93.4% | [9] 105% | [10] 104% | [11] 104% | [19] 103% | [12] 98.2% | [13] 112% | [14] 96.8% | [15] 98% | [16] 98.9% | [18] 109%

CNC(=O)c1cn2c3c(c(N4CCN(C)CC4)c(F)cc3c1=O)OC[C@@H]2C
inactive: [1] 96.3% | [2] 93% | [3] 94.5% | [4] 103% | [5] 98.5% | [6] 90.4% | [7] 95.7% | [8] 96.2% | [9] 110% | [10] 104% | [11] 102% | [19] 106% | [12] 102% | [13] 103% | [14] 97% | [15] 98.7% | [16] 105% | [18] 106%
